Data on 40 compounds can be found in PubChem BioAssay (NCI).

The structures appear in SMILES notation. This is part of a sample that, as a whole, favours compounds with a hit. Of some 83,000 tested, about 20% had one in any assay.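 Plates (96-well) were seeded with cells, treated with compound at one concentration, and incubated for 48 hours before percent growth was determined.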 Active and inactive are the calls of the source. Rule for the calls: active = growth percent below 10; inactive = the rest.

The test system of this experiment is HL-60(TB) leukemia. Briefly: NCI-60 one-dose screen, 48 h (100 = growth as untreated, 0 = no growth, -100 = all killed). The conditions noted are these: 10 µM unless noted.
As for `CN1CCN(c2ccc(Nc3ncc4[nH]c(=O)n(Cc5ccccc5N)c4n3)cc2)CC1`, the growth was 97.2% (inactive).
Take `CCOC(=O)C1CCNC(=O)C1=O` (stereo not given): the growth was 86% (inactive).
For `COCCOCCOCCOCCOc1ccc2c(c1)C(=O)c1nc3ncccc3c(=O)n1-2`, the growth is -64.6% (active).
Regarding `CC(C)C1=C[C@@]23CC[C@@H]4[C@](C)(CCC[C@@]4(C)C(=O)N4CCCNCC4)[C@H]2C[C@@H]1[C@H]1C(=O)CCC(=O)[C@H]13`, the growth is 100% (inactive).
In the case of `O=C(Nc1ccncc1)C(=O)c1cn(S(=O)(=O)c2ccc(Oc3ccccc3)cc2)c2ccccc12`, the growth is 70.5% (inactive).
The same measure for `Cc1ccc(O)c(N)c1`: 115% (inactive); for `Cc1nn(-c2ccc(F)cc2)c2ncnc(Oc3ccc(NC(=O)Nc4ccc(Cl)c(C(F)(F)F)c4)cc3)c12`: 99% (inactive).
For `COC(=O)[C@H](Cc1cn(C)cn1)NC(=O)[C@H](Cc1c[nH]c2ccccc12)NC(=O)Nc1cc(C(F)(F)F)cc(C(F)(F)F)c1`, the growth was -54.5% [100 µM] (active).
With `O=CNCCc1ccccc1`, the growth is 87.6% (inactive).
For `Fc1ccccc1CSc1ncnc2nc[nH]c12`, the growth was 90.4% (inactive).
The value for `CC1(c2ccccc2Cl)NC(=O)NC1=O` (stereo not given) was 87.8% (inactive).
`COc1ccc(/C=C/C(=O)c2cc3c(N)c(C(=O)Nc4ccccc4C)sc3nc2C)cc1`: the growth was 10.7% (inactive).
Turning to `CCOC(=O)c1c(C)nc2c(c1N)CC(=O)N2Cc1ccc(F)cc1`, the growth was 83.5% (inactive).
The value for `CC(=O)N1CCN(c2ccc(OCC3CO[C@](Cn4ccnc4)(c4ccc(Cl)cc4Cl)O3)cc2)CC1` (stereo not given in full) was 56.5% (inactive); that for `Nc1nc(-c2cnccn2)nn1-c1nc2ccccc2s1` was 100% (inactive).
Regarding `Cc1cc(N/N=C/c2ccccn2)nc2ccccc12`, the growth is -12.8% (active).
`COc1cc(-c2c3sc(=O)[nH]c3nc3c2c(=O)[nH]n3C(C)C)cc2c1OCO2`: the growth was 116% (inactive).
With `C=C1C(=O)O[C@H]2[C@H]1CC/C(COC(=O)NCc1ccc(Cn3c(=O)sn(-c4ccc(Cl)cc4)c3=O)cc1)=C\CC[C@@]1(C)O[C@@H]21`, the growth was -11.4% (active).
The value for `Cc1nn2c(-c3nc4cc(Cl)c(Cl)cc4[nH]3)c(-c3ccc(F)cc3)nc2s1` was 106% (inactive); that for `CC1=CC(=O)c2ccccc2C1=O` was 106% (inactive); that for `O=S(=O)(c1ccc(NC(=S)NCc2cccnc2)cc1)N1CCCCC1` was 64.9% (inactive).
Consider `CCCCCCOc1ccc(/C=N/NC(N)=S)cc1`, for which the growth is 8.79% (active).
For `CC1CCC(C)(C)c2ccccc21` (stereo not given), the growth was 109% (inactive).
In the case of `Cc1ccccc1-n1nnc(C(=O)Nc2nc(-c3ccccc3)c(-c3ccccc3)s2)c1C`, the growth was 89.1% [50 µM] (inactive).
On to `COc1cc(/C=C/C(=O)c2c(C)n([O-])c3ccc(Cl)cc3[n+]2=O)cc(OC)c1OC`, for which the growth was 12.7% (inactive).
Turning to `N#Cc1c(-c2ccc(Cl)cc2)nc(N/N=C/c2cccc(Br)c2)nc1N1CCOCC1`, the growth is 40.6% (inactive).
As for `COc1ccc2c(c1)c(-c1nonc1-c1cn(C)c3ccccc13)cn2C`, the growth is 2.88% (active).
For the compound `CCOC(=O)c1c(C)nc2c(c1N)CC(=O)N2Cc1ccc(OC)cc1`, the growth is 110% (inactive).
The value for `Nc1nc(I)c2ncn(C3OC(CO)C(O)C3O)c2n1` (stereo not given) was 99.4% (inactive).
Regarding `Cn1c(-c2ccccc2)c(/C=C/C2=[N+](C)c3ccccc3C2(C)C)c2ccccc21`, the growth is -52.5% (active).
In the case of `Cc1cc(=O)n(C(=O)Nc2ccccc2Cl)c2cc(O)ccc12`, the growth is 107% (inactive).
The value for `CCOC(=O)c1c(C(=O)OCC)c2cc(-c3ccn4c(C(=O)c5ccccc5)c(C(=O)OCC)c(C(=O)OCC)c4c3)ccn2c1C(=O)c1ccccc1` was 86.3% (inactive).
In the case of `Cc1ccc2nc(-c3ccc(OCC(=O)N=Nc4c(O)[nH]c5ccccc45)cc3)[nH]c2c1`, the growth is 88.9% (inactive).
In the case of `O=C(Cn1c[n+](CC(=O)c2ccc([N+](=O)[O-])cc2)c2ccccc21)Nc1cccc2cccnc12`, the growth was 61.9% (inactive).
As for `Cc1ccc(C(=O)c2ccc(CC(=O)N=Nc3c(O)[nH]c4ccc(OC(F)(F)F)cc34)n2C)cc1`, the growth is 94.6% (inactive).
The same measure for `COc1ccc(/C=N\NC(=O)c2ccc3nc(-c4ccc(Cl)cc4)[nH]c3c2)cc1`: 96.3% (inactive).
The value for `O=C(Cc1ccc(/C=C/C(=O)c2nccs2)cc1)Nc1ccccc1` was 75% (inactive).
Take `COC(=O)c1nc(-c2ccccc2)oc1S(=O)(=O)Cc1ccccc1`: the growth was 16.8% (inactive).
With `Cc1cc2nc3ccc(N=Nc4ccc(N(C)C)cc4)cc3n(-c3ccccc3)c-2cc1=N`, the growth was -2.79% (active).
For the compound `O=C(Nc1ccccn1)[C@H](O)[C@@H](O)C(=O)N1CCOCC1`, the growth was 116% (inactive).
